Source: PubChem BioAssay
Only some compounds are listed: those with a hit (about 11% of all), similar ones and a draw of the others.
ALDH1A1 inh: blocks purified human ALDH1A1 activity; Potency, µM (titrated, usually from 75.3 µM), without a hit: top-dose activity, negative = inhibition, actives largely listed as inhibitors; actives 7.3% (n = 220,000); P00352; Purified ALDH1A1, NADH fluorescence, propionaldehyde substrate;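 also: potency is read from the fitted curve at half-maximal effect; plate controls were no enzyme wells and a reference inhibitor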
Target sequence (P00352 whole entry, looked up): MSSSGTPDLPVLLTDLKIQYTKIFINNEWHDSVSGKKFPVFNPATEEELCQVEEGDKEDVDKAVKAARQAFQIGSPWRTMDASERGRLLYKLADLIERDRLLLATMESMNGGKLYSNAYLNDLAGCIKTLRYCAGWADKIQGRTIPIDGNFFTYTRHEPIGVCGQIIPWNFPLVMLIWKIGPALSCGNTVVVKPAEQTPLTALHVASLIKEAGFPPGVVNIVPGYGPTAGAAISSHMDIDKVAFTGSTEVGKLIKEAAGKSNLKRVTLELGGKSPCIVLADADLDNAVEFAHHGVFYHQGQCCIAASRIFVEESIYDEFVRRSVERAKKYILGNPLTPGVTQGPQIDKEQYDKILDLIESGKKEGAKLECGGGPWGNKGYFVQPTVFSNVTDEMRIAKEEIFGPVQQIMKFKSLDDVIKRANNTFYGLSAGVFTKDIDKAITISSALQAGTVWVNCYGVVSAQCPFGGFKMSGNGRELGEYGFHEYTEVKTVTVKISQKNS
HPGD block: inhibitors of human 15-hydroxyprostaglandin dehydrogenase (HPGD); Potency, µM, inactives show top-dose activity change, negative = inhibition, hits mostly inhibitors; AID 894; P15428; actives 4.3% (n = 150,000); purified HPGD, NADH fluorescence kinetic, PGE2 substrate; also: potency is read from the fitted curve at half-maximal effect; % is scaled to controls: 0 for no effect and ±100 for the full control effect
Target sequence (P15428 whole entry, looked up): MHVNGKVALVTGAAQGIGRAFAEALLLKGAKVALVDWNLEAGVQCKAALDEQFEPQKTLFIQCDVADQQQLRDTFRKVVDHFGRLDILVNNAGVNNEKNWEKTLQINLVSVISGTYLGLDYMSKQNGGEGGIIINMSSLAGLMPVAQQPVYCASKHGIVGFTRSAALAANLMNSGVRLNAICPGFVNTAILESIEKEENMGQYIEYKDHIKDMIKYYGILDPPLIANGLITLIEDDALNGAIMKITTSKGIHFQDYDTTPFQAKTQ
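20 nM HPGD preincubated 15 min at room temperature with compound in 50 mM Tris-HCl pH 8, 0.01% Tween 20. Started with 1 mM NAD+ and 30 uM prostaglandin E2; NADH fluorescence (360/450 nm) read 5 times over 30-s intervals, last minus first.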
PNC assembly inh: perinucleolar compartment assembly inhibition | PC3M PTB-GFP, PNC prevalence imaging, 16 h; active compounds read low | activity change (PNC), negative = inhibition, % at 10 µM | actives 3.1% (n = 140,000) | AID 2417;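 active = readout at or below -70, meaning at least 70% loss of cells showing the perinucleolar compartment, a nuclear body marking cancer cells; inconclusive = readout between -30 and a set limit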;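 also: plate controls were DMSO wells for no effect and camptothecin positive control wells for full effect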
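PC3M cells stably expressing PTB-GFP, 750–1000 cells/well, treated 16 h at 37 °C with compound (23 nl of library stock), in duplicate. After paraformaldehyde fixation and Hoechst stain, imaged at 20x; PNC prevalence scored by image analysis.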
HttQ103 aggreg: inhibitors of mutant huntingtin aggregate formation in PC12 cells; PC12 HttQ103-GFP aggregates, Acumen cytometry, 40 h; actives 1.1% (n = 220,000); Potency, µM (top dose mostly 46.1 µM), for the others: top-dose activity change, negative = inhibition, usual class: inhibitors; active = well fitted curve in the direction sought with a large enough effect; inconclusive = small, poorly fitted or top-dose-only effect, or another doubt; inactive = no such curve, though single readings can be large; an effect the other way counts as inactive or inconclusive; also: potency is read from the fitted curve at half-maximal effect; % is scaled to controls: 0 for no effect and ±100 for the full control effect; nearly all actives have a fitted effect of over 60% in size
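Inducible Q103 Huntingtin exon 1–GFP PC12 line, 1500 cells/well in phenol red free DMEM with 5% equine and 5% calf serum. Tebufenozide 100 nM induced expression; compounds titrated; aggregates quantified by cytometry.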
GoLoco inh red: RGS12 GoLoco-Gai1 interaction inhibition. P63096. Potency, µM (series often up to 61.6 µM), for inactives: at the top dose activity, negative = inhibition, hits mostly inhibitors. actives 0.44% (n = 230,000). AID 880. Gai1:RGS12 GoLoco peptide FP, rhodamine, 10 min; active = well fitted inhibition curve with a large enough effect, not every such curve was filed as active; inactive = no such curve, though single readings can be large or run the other way; also: potency is read from the fitted curve at half-maximal effect; % is scaled to controls: 0 for no effect and ±100 for the full control effect; nearly all actives have a fitted effect of over 30% in size
HTT ATP protect: cytoprotection in Huntington HTT-Q103 PC12 cell model. PC12 HTT-Q103 induced, cytoprotection, ATP luminescence, 40 h. Potency, µM (highest dose often 56.4 µM), without a hit: cytoprotection (ATP increase), actives largely listed as activators. actives 0.14% (n = 230,000); active = well fitted curve in the direction sought with a large enough effect; inconclusive = small, poorly fitted or top-dose-only effect, or another doubt; inactive = no such curve, though single readings can be large; an effect the other way counts as inactive or inconclusive; also: potency is read from the fitted curve at half-maximal effect; % of control where 0% means no effect; nearly all actives have a fitted effect of over 45% in size
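Huntington model: PC12 line, ecdysone-inducible HTTQ103 exon1–GFP, tebufenozide 100 nM. Test articles in a dose series. Endpoint luminescence from cellular ATP.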
The depositor's hits bear a star; ? = inconclusive; . = no result given; ! = a repeat was not active; [ ] = dose if it differs, or a comment. Unless noted, calls follow the shape of the dose curve; as a rule, active = well fitted inhibition curve with a large enough effect (not every such curve was filed as active); inconclusive = small, poorly fitted or top-dose-only effect, or another doubt; inactive = no such curve, though single readings can be large or run the other way.

SMILES	ALDH1A1 inh	HPGD block	PNC assembly inh	HttQ103 aggreg	GoLoco inh red	HTT ATP protect
N=c1c2c(-c3ccccc3)c(-c3ccccc3)n(Cc3ccco3)c2ncn1CCCn1ccnc1	4%	6%	-98*	-14%	-1%	0%[0.074 µM]
CCN1C(=O)[C@H]2[C@H]3[C@H](O)[C@H](O)C/C(=N/O[C@@H](C)CN4CCCc5nc(C)c(C)cc54)[C@@H]3CC[C@@H]2C1=O	-6%[13.5 µM]	.	.	.	.	15%[10 µM]
Cc1ccc(S(=O)(=O)NC(=O)O[C@@H]2C(=O)c3cc(Br)ccc3O[C@H]2c2ccc3c(c2)OCO3)cc1	-4%	-13%	.	.	-39%	-42%
Cc1ccc(NC(=O)c2cc(=O)n(Cc3ccccc3)c(=O)[nH]2)cc1C	11%	.	.	-5%	0%	-8%
C/C=C/c1ccc(OCCOc2cc(C=O)ccc2OC)c(OC)c1	-11%	-16%	-113*	?	2%	.
Cc1ccc2ccc(S(=O)(=O)n3nc(C)cc3C)cc2c1	0.89µM*	?	2	-14%	2%	-4%[10 µM]
O=C(c1cccc(F)c1)N1CCC2(CC1)CN(c1ccc(-c3ccccc3)cc1)C2	?	?	.	.	-2%	-3%
N#C/C(=C\c1cc([N+](=O)[O-])ccc1Cl)C(N)=O	3%	.	.	6%	7%	1.3µM*
C#CCN1C(C)=C(C(=O)OC)[C@@H](c2cccc([N+](=O)[O-])c2)C(C(=O)OCC)=C1C	.	.	.	.	.	-9%[1.9 µM]
CC(C)(C)C(=O)n1nc(-c2ccccc2)oc1=O	-8%	?	-109*	-19%	2%	.
COc1ccc(CNC(=O)COC(=O)/C=C/c2ccco2)cc1	25µM*	.	.	14%	17%	28%[10 µM]
CC(C)c1ccc(/C=C/C(=O)NCCC2=CCCCC2)cc1	4.5µM*	-25%	?	3%	-25%	-5%[10 µM]
Cc1nc(SC2CCOC2=O)c2c(C)c(C)sc2n1 (stereo not given)	22µM*	-6%	93	13%	7%	-5%
COc1ccc(NC(C)=O)cc1S(=O)(=O)Nc1ccc2c(c1)OCCO2	2%	.	.	.	16%	.
O=C(Oc1ccccc1)N1CCC2(CC1)CN(c1ccccc1)C2	-10%	-2%	.	.	7%	-63%
CCCCCCCC/C=C\CCCCCCCC(=O)OCC(CO)OC(=O)CCCCCCC/C=C\CCCCCCCC (stereo not given)	2%	-2%	.	.	15%	14%
CCNC(=S)N/N=C(\C)c1ccc(N2CCOCC2)cc1	?	-30%	-19	-2%	12%	15%[0.074 µM]
[N-]=[N+]=NC[C@@H]1O[C@@H](n2cnc3c(N)ncnc32)[C@@H]2O[C@@H]21	-5%[13.5 µM]	-6%	.	.	2%[14.2 µM]	-22%[10 µM]
CCC(NC(=O)CCc1ccccc1)c1ccccc1 (stereo not given)	4%	.	.	11%	3%	-22%
CCCCOCC1CC(CC#CCN2CCCCC2)C(=O)O1 (stereo not given)	25µM*	.	.	-8%[9.22 µM]	-7%	-7%[10 µM]
OCCSc1ncnc2c1oc1ccccc12	?	25µM*	-16	1%	7%	-15%[0.074 µM]
NS(=O)(=O)c1ccc(N=Nc2nc3[nH]c(=O)[nH]c(=O)c3[nH]2)cc1	?	?	.	.	-11%[14.2 µM]	-5%[10 µM]
Cc1cccc(-n2c(C)n[nH]c2=S)c1	4%	-12%	129	12%	12%	3.5µM*
Cc1ccccc1C1c2[nH]c3ccccc3c2CCN1C(=O)c1ccc(=O)n(C)n1 (stereo not given)	32µM*	.	.	5%	-17%	-19%
COC(=O)NC(c1cccc(F)c1)[C@@]1(C(=O)OC)CCCC1=O (stereo not given in full)	3%[13.5 µM]	.	.	.	.	?
SMILES	ALDH1A1 inh	HPGD block	PNC assembly inh	HttQ103 aggreg	GoLoco inh red	HTT ATP protect
COC(=O)c1ccccc1NC(=O)CSc1nc(O)cc(=O)n1C1CCCC1	2%	.	-89*	9%	.	-2%
Cc1ccc(NS(=O)(=O)c2ccc(N3CCN(c4ccc(O)cc4)CC3)c([N+](=O)[O-])c2)c(C)c1	14µM*	-5%	-19	-30%	-15%	32%[10 µM]
CCOC(=O)C1=C(C)NC(C)=C(C(=O)OCC)C1c1cc2ccc(C)cc2[nH]c1=O	?	-12%	-111*	-20%	2%	-18%[10 µM]
COc1ccc2cc3c(N)nn(C(=O)c4ccccc4[N+](=O)[O-])c3nc2c1	-6%	-11%	111	?	0%	-17%[10 µM]
O=C(Nc1cccc(F)c1)c1ccc(-c2ccccc2C(F)(F)F)o1	?	-16%	-10	9%	-4%	.
O=C(NC1CCCC1)C1CCCN(S(=O)(=O)c2ccc(-n3cnnn3)cc2)C1 (stereo not given)	5%	-7%	-8	-3%	1%	11%[10 µM]
COc1ccc(Br)cc1C1CC(=O)N2CN(Cc3ccccc3)CSC2=C1C#N (stereo not given)	0.11µM*	7.1µM*	31	10%	-2%	-15%
Cn1cccc1CC(=O)N/N=C/c1ccco1	.	.	.	-11%[9.22 µM]	11%	14%[10 µM]
COC(=O)C1=C(C(=O)OC)[C@@H]2N(C)c3ccccc3[C@@]23C[C@@H](C(=O)OC)N(S(=O)(=O)c2ccc(C)cc2)C3=N1	15%[13.5 µM]	-2%	.	.	-3%[14.2 µM]	-3%[10 µM]
Clc1ccccc1CN1CCN(/N=C/C=C\c2ccco2)CC1	3.2µM*	.	.	2%	7%	-15%
CCOC(=O)OCC1OC(c2ccc(C(C)=O)cc2)C=CC1Oc1ccc(-c2ccccc2)cc1 (stereo not given)	21%[13.5 µM]	.	.	.	.	?
CCCc1nn(C)c(C(=O)Nc2ccccc2)c1Cl	-10%	-5%	37	25%	1%	6%[10 µM]
Cc1ccc(-c2nc3cnccn3c2Nc2ccc3c(c2)OCCO3)o1	13µM*	-23%	?	7%	-14%	10%[1.9 µM]
O=[N+]([O-])c1ccc(Cl)cc1N1CCCCC1	18µM*	.	.	3%[9.22 µM]	-3%	10%[10 µM]
CC1(C)CC(=O)C(C(C2=C(O)CC(C)(C)CC2=O)c2cccc(O)c2)C(=O)C1 (stereo not given)	14µM*	-9%	40	26%	-1%	-9%
Cc1ccc2nc3ccc(N4CCCCCCC4)nn3c(=O)c2c1	10µM*	-27%	?	13%	29%	-58%
c1cncc(-c2noc(-c3cccc4ccccc34)n2)c1	?	?	-15	-1%	-6%	-36%
NC(N)=NS(=O)(=O)c1ccc(NC(=S)NC(=O)c2sc3ccccc3c2Cl)cc1	?	-7%	?	-3%	-1%	13%[10 µM]
O/N=C1\CCCC\C1=C/c1ccccc1	-2%	4.5µM*	?	0%	3%	.
COC(=O)c1c(C)c2c(c(C)c1O)OC(=O)c1c(C)c(Cl)c(O)c(Cl)c1O2	8%	7.1µM*!	.	.	6%	-154%
CCOC(=O)N1CCN(C(=O)CSc2ccc3nnc(CCNC(=O)c4ccccc4)n3n2)CC1	-15%	.	.	-3%	5%	-6%
Cc1ccc(S(=O)(=O)C/N=C(/NC(=S)N(c2ccccc2)c2ccccc2)c2ccccc2)cc1	14µM*	32µM*	-29	11%	-2%	-13%
COC(=O)C1=C(C)NC2=C(C(=O)CCC2)C1c1cccs1 (stereo not given)	-8%	-29%	?	-5%	6%	-15%
